TMEM16A inh = blocks the mouse calcium-activated chloride channel TMEM16A; Q8BHY3; HEK293 TMEM16A/YFP iodide influx fluorescence, ionomycin; normalized B-score (activity score, 25-100; higher = stronger inhibition) at 10 µM; actives 1.2% (n = 310,000); AID 588511;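 active = ratio plate-corrected score three or more library SD toward inhibition, starting fluorescence score within five deviations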;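 note: score derived from kinetic fluorescence span divided by baseline fluorescence per well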
Target sequence (Q8BHY3 whole entry, looked up): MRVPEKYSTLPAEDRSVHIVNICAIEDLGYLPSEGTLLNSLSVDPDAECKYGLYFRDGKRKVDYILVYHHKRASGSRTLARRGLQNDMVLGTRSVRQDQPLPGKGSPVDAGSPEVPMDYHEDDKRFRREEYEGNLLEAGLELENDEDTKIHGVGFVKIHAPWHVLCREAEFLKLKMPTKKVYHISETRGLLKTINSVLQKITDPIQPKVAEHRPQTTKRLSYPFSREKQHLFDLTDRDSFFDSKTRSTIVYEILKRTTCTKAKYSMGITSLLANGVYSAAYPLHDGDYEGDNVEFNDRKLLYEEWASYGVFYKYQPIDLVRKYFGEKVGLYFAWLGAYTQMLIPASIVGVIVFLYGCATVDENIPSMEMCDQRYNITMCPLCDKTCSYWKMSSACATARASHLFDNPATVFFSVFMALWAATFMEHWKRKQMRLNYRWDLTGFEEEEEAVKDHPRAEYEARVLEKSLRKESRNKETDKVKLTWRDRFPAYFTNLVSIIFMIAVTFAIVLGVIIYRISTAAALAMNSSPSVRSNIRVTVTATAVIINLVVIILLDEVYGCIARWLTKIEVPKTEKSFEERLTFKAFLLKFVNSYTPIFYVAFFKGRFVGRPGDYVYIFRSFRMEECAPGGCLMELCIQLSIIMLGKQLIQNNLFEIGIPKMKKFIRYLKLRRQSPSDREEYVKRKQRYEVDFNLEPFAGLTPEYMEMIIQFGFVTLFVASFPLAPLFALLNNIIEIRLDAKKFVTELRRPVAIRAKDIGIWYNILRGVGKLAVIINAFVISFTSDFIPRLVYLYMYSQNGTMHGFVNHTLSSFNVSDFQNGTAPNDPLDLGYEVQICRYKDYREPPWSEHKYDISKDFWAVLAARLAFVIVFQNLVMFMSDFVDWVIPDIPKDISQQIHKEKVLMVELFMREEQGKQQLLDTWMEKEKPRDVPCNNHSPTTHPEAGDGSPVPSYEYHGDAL
ANO1 activ = mouse TMEM16A channel activation, primary screen | B-score at 10 µM | actives 0.3% (n = 340,000) | HEK293 TMEM16A/YFP-H148Q/I152L, iodide quench fluorescence; hits give low values;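 active = fluorescence-ratio B-score plate-corrected deviation score at least 3 library SD below zero, with starting fluorescence score within 5 deviations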;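 note: channel opened by trigger with iodide after compound preincubation; score built on the fluorescence ratio of max minus min over baseline; more negative score means more quench and so TMEM16A activation or potentiation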
CRFBP-R2 block = CRF-BP/CRF-R2 complex antagonism. HEK293 CRF-R2/CRF-BP, CRF-induced calcium fluorescence. inhibition, % at 11.8 µM. actives 0.59% (n = 350,000). AID 588475;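 active = inhibition of the ligand-induced calcium signal above about 50% at the single tested concentration, limit read from the data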
CRFR2-BP ag = agonists of human CRF-binding protein/CRF-R2 receptor complex; HEK293 CRF-R2/CRF-BP, calcium dye fluorescence (FLIPR); percent of saturating CRF peptide response; activation, % at 13.2 µM; actives 0.46% (n = 350,000);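 active = activation of at least 50%, plus an integration ratio under a set limit after plate pattern correction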;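 note: plate controls were neutral control wells without compound for no effect and CRF at EC100 for full effect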
MPTP block = blocks calcium-induced mitochondrial swelling. AID 602449. inhibition, % at 10 µM. actives 1.4% (n = 360,000). isolated mouse mitochondria, Ca2+ swelling absorbance, 30 min;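 active = inhibition of 50% or more, scaled per plate between neutral and stimulator controls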;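 note: 0% = DMSO wells given calcium and 100% = 1 mM EGTA wells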
GRIN3A LBD mod = modulates the human NR3A ligand-binding domain; NR3A LBD differential scanning fluorimetry, Tm shift; 0% = protein alone, 100% = glycine-bound protein; Tm shift relative to glycine control, % at 25 µM; actives 2.5% (n = 340,000); AID 1259313;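 active = melting temperature shift of at least 10% of the positive control shift, at one fixed dose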
* hit, by the source's call. In the library only some 5.1% were active in any assay of this set; here they are far more common.

`CC(C)Oc1ccc(Cn2c(=O)sc3ccccc32)cc1` gave TMEM16A inh 25*, ANO1 activ inactive, CRFBP-R2 block 9.7, CRFR2-BP ag 2.5, MPTP block 2.1 and GRIN3A LBD mod -0.8.
Screening N#C/C(=C(/O)COC(=O)CSc1ccc2ccccc2c1)c1nc2ccccc2[nH]1 returned TMEM16A inh inactive, ANO1 activ inactive, CRFBP-R2 block -24.8, CRFR2-BP ag 1.5, MPTP block 0.1 and GRIN3A LBD mod 20.5*.
COC(=O)c1cc(NS(=O)(=O)c2ccc(N3CCCCC3)c([N+](=O)[O-])c2)cc(C(=O)OC)c1 was read as TMEM16A inh inactive, ANO1 activ inactive, CRFBP-R2 block -3.9, CRFR2-BP ag -0.5, MPTP block -7.7 and GRIN3A LBD mod 6.4.
Screening COc1cccc(-c2ccc3ncnc(NCc4cccs4)c3c2)c1 returned ANO1 activ inactive, CRFBP-R2 block 54.2*, CRFR2-BP ag -1.7, MPTP block 1.1 and GRIN3A LBD mod -9.9.
N#Cc1ccccc1OCC(=O)OCC(=O)NC1CC1 was read as ANO1 activ inactive, CRFBP-R2 block -2.5, CRFR2-BP ag 0.6, MPTP block -1.1 and GRIN3A LBD mod -0.3.
For Cc1ccnc(NS(=O)(=O)c2ccc(NS(=O)(=O)c3cc(Cl)ccc3Cl)cc2)n1 the results were TMEM16A inh inactive, ANO1 activ -29*, CRFBP-R2 block -0.8, CRFR2-BP ag -1.7, MPTP block 0.0 and GRIN3A LBD mod -14.4.
`COC(=O)c1cc(C#N)c(N(C)Cc2ccccc2)nc1C` gave TMEM16A inh inactive, ANO1 activ inactive, CRFBP-R2 block 61.7*, CRFR2-BP ag 2.7, MPTP block 1.1 and GRIN3A LBD mod 1.2.
Cc1ccc(NC(=O)c2sc3ncn(CC(=O)N4CCN(c5ccccn5)CC4)c(=O)c3c2C)cc1Cl was read as TMEM16A inh inactive, ANO1 activ inactive, CRFBP-R2 block -4.7, CRFR2-BP ag 0.3, MPTP block -0.6 and GRIN3A LBD mod 13.9*.
For O=c1/c(=C\c2cc([N+](=O)[O-])cc([N+](=O)[O-])c2O)sc2nc3ccccc3n12 the results were TMEM16A inh inactive, ANO1 activ inactive, CRFBP-R2 block 60.2*, CRFR2-BP ag 6.1, MPTP block 31.6 and GRIN3A LBD mod 31.2*.
For Cc1ccc(C(=O)C(NC(=O)c2ccco2)N2CCOCC2)cc1 (stereo not drawn) the results were TMEM16A inh inactive, ANO1 activ inactive, CRFBP-R2 block 9.9, CRFR2-BP ag 1.8, MPTP block -1.1 and GRIN3A LBD mod 10.6*.
O=C(Nc1ccc(Br)cc1Cl)c1ccc2c(=O)n3c(nc2c1)CCC3 was read as TMEM16A inh inactive, ANO1 activ inactive, CRFBP-R2 block -2.8, CRFR2-BP ag 101.1*, MPTP block 0.8 and GRIN3A LBD mod -1.0.
Screening COc1cc(C(CC(=O)Nc2ccc(C)cn2)N2Cc3ccccc3C2=O)cc(OC)c1OC (stereo not drawn) returned TMEM16A inh inactive, ANO1 activ inactive, CRFBP-R2 block 8.0, CRFR2-BP ag -1.9, MPTP block -1.4 and GRIN3A LBD mod -3.2.
COc1ccccc1NS(=O)(=O)c1ccc(O)c(C(=O)OCC(=O)c2ccc(Cl)cc2Cl)c1 was read as TMEM16A inh inactive, ANO1 activ inactive, CRFBP-R2 block 4.9, CRFR2-BP ag 1.4, MPTP block -1.8 and GRIN3A LBD mod 0.1.
Screening CSc1ccc(CN2CCC(CO)(CCOc3ccccc3)CC2)cc1 returned TMEM16A inh inactive, ANO1 activ inactive, CRFBP-R2 block -6.2, CRFR2-BP ag 5.3, MPTP block 3.4 and GRIN3A LBD mod -3.2.
Screening O=C(O)C(O)c1ccccc1 (stereo not drawn) returned TMEM16A inh inactive, ANO1 activ inactive, CRFBP-R2 block 3.2, CRFR2-BP ag -0.8, MPTP block -0.4 and GRIN3A LBD mod -0.6.
CC(C)(C)c1csc(N/N=C/c2ccc(O)cc2)n1 was read as TMEM16A inh inactive, ANO1 activ inactive, CRFBP-R2 block 2.1, CRFR2-BP ag -0.9, MPTP block 2.2 and GRIN3A LBD mod 5.3.
COC(=O)c1ccccc1C(=O)c1cccc2ccccc12 was read as TMEM16A inh inactive, ANO1 activ inactive, CRFBP-R2 block 5.1, CRFR2-BP ag 0.5, MPTP block 0.1 and GRIN3A LBD mod -2.3.
For COc1cccc(C(=O)Nc2ccccc2)c1 the results were TMEM16A inh inactive, ANO1 activ inactive, CRFBP-R2 block -6.1, CRFR2-BP ag 0.8, MPTP block -0.4 and GRIN3A LBD mod 25.9*.
`Cc1ccc(-c2csc(Nc3ccccn3)n2)cc1` gave TMEM16A inh inactive, ANO1 activ inactive, CRFBP-R2 block -7.9, CRFR2-BP ag -0.7, MPTP block -0.3 and GRIN3A LBD mod -2.8.
`N#C/C(=C\c1cccs1)Sc1nc2ccccc2s1` gave TMEM16A inh inactive, ANO1 activ -19.8*, CRFBP-R2 block 1.5, CRFR2-BP ag 2.1, MPTP block 0.5 and GRIN3A LBD mod -3.9.
O=c1oc2ccc(Cl)cc2nc1/C=C(\O)c1cccs1 was read as TMEM16A inh inactive, ANO1 activ inactive, CRFBP-R2 block -13.0, CRFR2-BP ag 11.1, MPTP block 1.7 and GRIN3A LBD mod -0.4.
Screening Cc1ccccc1-n1ncc2c1CC(C)(C)CC2NC(=O)C1=CC(=O)CC(C)(C)O1 (stereo not drawn) returned TMEM16A inh inactive, ANO1 activ inactive, CRFBP-R2 block -0.1, CRFR2-BP ag 0.5, MPTP block -1.1 and GRIN3A LBD mod 0.3.
For COc1ccc(NC(=O)/C=C/c2ccc(OC)c(OC)c2)cn1 the results were TMEM16A inh inactive, ANO1 activ inactive, CRFBP-R2 block -4.3, CRFR2-BP ag -0.9, MPTP block -0.3 and GRIN3A LBD mod -17.0.
Screening CN(C)S(=O)(=O)c1ccc2c(c1)/C(=C/c1cc3c([nH]1)CCCC3)C(=O)N2 returned TMEM16A inh inactive, ANO1 activ inactive, CRFBP-R2 block -139.3, CRFR2-BP ag 122.1*, MPTP block 4.1 and GRIN3A LBD mod -2.2.
Screening O=C(CSCc1ccccc1Cl)NN=C1CCCCCC1 returned TMEM16A inh inactive, ANO1 activ inactive, CRFBP-R2 block 8.9, CRFR2-BP ag -0.8, MPTP block 1.3 and GRIN3A LBD mod -0.4.
Screening CCOc1ccccc1NC(=O)CCn1ccnc1 returned TMEM16A inh inactive, ANO1 activ inactive, CRFBP-R2 block 7.8, CRFR2-BP ag 4.2, MPTP block -0.1 and GRIN3A LBD mod -1.0.
`O=C(NC1CCCCC1)c1nc(C2CCNCC2)oc1-c1ccccc1` gave MPTP block 1.1.
`Cc1ccc(C2(C)NC(=O)N(CC(=O)N3CCc4ccccc43)C2=O)cc1` (stereo not drawn) gave ANO1 activ inactive, CRFBP-R2 block -54.9, CRFR2-BP ag 41.5, MPTP block -2.6 and GRIN3A LBD mod -0.2.
O=C(COc1ccccc1)NCC(=O)Nc1ccncc1 was read as TMEM16A inh inactive, ANO1 activ inactive, CRFBP-R2 block 7.5, CRFR2-BP ag 0.6, MPTP block 0.0 and GRIN3A LBD mod 2.3.
